TrxR1 substrate: qHTS Assay for Substrates of Mammalian Selenoprotein Thioredoxin Reductase 1 (TrxR1): qHTS | Thioredoxin reductase 1, cytoplasmic (Rattus norvegicus), O89049 | purified TrxR1 substrate turnover, NADPH consumption readout | Potency, µM (series often up to 114 µM) | 390,000 compounds, 0.01% hits; also: nearly all actives have a fitted effect of over 50% in size
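Rat TrxR1, dispensed at 90 nM, was prereduced with 400 uM NADPH (final) for 5 min at ~22 deg C, then incubated with compound 15 min before 400 uM selenite. A first-read NADPH fluorescence drop versus no-compound background flagged substrates.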
VDR inh: Inhibitors of the vitamin D receptor (VDR): qHTS. AID 504847, 2011. VDR-SRC2-3 peptide fluorescence polarization, 2 h. Vitamin D3 receptor (Homo sapiens), P11473. Potency, µM, most hits filed as inhibitors. 400,000 compounds, 0.93% hits
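After 23 nl compound addition and a short centrifugation, plates sat for 2 hours at ambient temperature; polarization of fluorescence then indicated loss of VDR binding to peptide SRC2-3.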
GLS inh: qHTS for Inhibitors of Glutaminase (GLS); AID 624170, 2012; GLS enzymatic activity, qHTS titration; Potency, µM (highest dose often 45.5 µM), actives largely listed as inhibitors; 410,000 compounds, 0.21% hits; Glutaminase kidney isoform, mitochondrial (Homo sapiens), O94925
Target sequence (O94925 whole entry, looked up, canonical isoform): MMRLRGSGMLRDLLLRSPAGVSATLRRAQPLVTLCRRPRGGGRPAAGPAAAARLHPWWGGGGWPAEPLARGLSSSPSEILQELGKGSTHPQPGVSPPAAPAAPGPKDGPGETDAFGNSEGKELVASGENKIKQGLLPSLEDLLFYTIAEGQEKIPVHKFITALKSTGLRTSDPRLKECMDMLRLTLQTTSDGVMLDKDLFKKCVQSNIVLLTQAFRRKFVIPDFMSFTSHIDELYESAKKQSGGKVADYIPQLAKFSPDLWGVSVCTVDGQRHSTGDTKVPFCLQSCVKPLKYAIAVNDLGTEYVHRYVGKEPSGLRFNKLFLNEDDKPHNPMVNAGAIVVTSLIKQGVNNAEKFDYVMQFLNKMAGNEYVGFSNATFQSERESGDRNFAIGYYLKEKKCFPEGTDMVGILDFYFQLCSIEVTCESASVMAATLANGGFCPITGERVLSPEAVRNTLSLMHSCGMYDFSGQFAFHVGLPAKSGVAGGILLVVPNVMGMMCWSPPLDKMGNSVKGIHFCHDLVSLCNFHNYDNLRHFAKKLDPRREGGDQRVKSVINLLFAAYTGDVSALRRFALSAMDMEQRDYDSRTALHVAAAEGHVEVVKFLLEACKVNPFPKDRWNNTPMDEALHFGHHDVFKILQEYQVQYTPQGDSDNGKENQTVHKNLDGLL
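hKGA; 45 mM KH2PO4 pH 8.2 + 0.02% Tween-20; cpd via pin tool; 1 mM Gln soln; GluOx/HRP/Amplex Red; RT 30 min; fluor. t0 & final.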
Sfp inh: qHTS Assay for Inhibitors of Bacillus subtilis Sfp phosphopantetheinyl transferase (PPTase). Potency, µM, actives largely listed as inhibitors. Biochemical Sfp PPTase activity, qHTS. AID 1490, 2009. 310,000 compounds, 3.5% hits;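 also: the enzyme is Sfp with the accession as filed and its product quenches rhodamine fluorescence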
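With Hepes-Na pH 7.6 buffer containing 10 mM MgCl2, Sfp (15 nM) modified BHQ-2-YbbR (12.5 uM) using rhodamine-CoA (5 uM). Two reads 30 minutes apart at 525/598 nm yielded each well's rate.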
rTrxR1 inhibitor: qHTS Assay for Inhibitors of Mammalian Selenoprotein Thioredoxin Reductase 1 (TrxR1): qHTS. Thioredoxin reductase 1, cytoplasmic (Rattus norvegicus), O89049. recombinant rTrxR1, NADPH fluorescence consumption, selenite substrate. Potency, µM (series often up to 114 µM), hits mostly inhibitors. 390,000 compounds, 1% hits. AID 588453, 2011; also: nearly all actives have a fitted effect of over 65% in size
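Rat TrxR1 (90 nM in the dispensed reagent) was pre-reduced with 400 uM NADPH for 5 min at room temperature, then incubated with compound for 15 min. After 400 uM selenite was added, NADPH fluorescence (Ex 340/Em 450 nm) was followed for 8 min.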
KAT2A inh: qHTS Assay for Inhibitors of GCN5L2; GCN5L2 HAT assay, ThioGlo1 CoA-SH fluorescence; 390,000 compounds, 0.21% hits; Potency, µM (top dose mostly 58.9 µM), most hits filed as inhibitors; Histone acetyltransferase KAT2A (Homo sapiens), Q92830; AID 504327, 2011
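Free CoA generated was detected with ThioGlo1 (50uM) fluorescence at Ex340nm/Em540nm, read immediately and after 20 min at room temperature. Enzyme, 20 nM in HEPES pH 7.5 buffer, saw compounds 15 min before adding 75uM H3(1-25) peptide and 70uM acetyl-CoA.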
Hits are given with their value; n = inactive; u = inconclusive; x = no result shown; [ ] = remark or other dose. Rows were chosen to be rich in hits. Some 3.8% of all compounds tested hit in one or more screens of this group. Calls follow the shape of the dose curve; as a rule, active = well fitted curve in the direction sought with a large enough effect; inconclusive = small, poorly fitted or top-dose-only effect, or another doubt; inactive = no such curve, though single readings can be large; an effect the other way counts as inactive or inconclusive.

SMILES	TrxR1 substrate	VDR inh	GLS inh	Sfp inh	rTrxR1 inhibitor	KAT2A inh
CS(=O)(=O)c1ccc(C(=O)Nc2nc(-c3ccco3)c(-c3ccco3)s2)cc1	n	u	n	x	14.1µM	u
COc1ccc(CC(=O)OCCc2cc3cc(OC)c(OC)cc3c(=O)o2)cc1	n	n	n	x	18µM	n
CCOC(=O)c1c(-c2ccc(OC)cc2)csc1NC(=O)CCN1CCOCC1	n	n	n	35.5µM	n	n
COC(=O)c1sccc1NC(=S)N1CCC(C(N)=O)CC1	n	n	n	79µM	n	n
Cc1ccc(CNC(=O)C2c3ccccc3C(=O)N(C)C2c2c[nH]c3ccccc23)o1 (configuration not stated)	n	n	n	50.1µM	n	x
COc1ccc(C2=CC3=C(Br)C(=O)C(C)(OC(=O)C4CCCC4)C(=O)C3=CO2)cc1 (configuration not stated)	n	u	n	n	u	n
Cn1c(N2CCC(C(N)=O)CC2)nc2c1c(=O)n(Cc1ccc(Br)cc1)c(=O)n2C	n	n	13µM	x	n	x
C/C(=C/c1ccccc1)C(=O)N1CCN(c2ccccc2F)CC1	n	n	n	n	n	n
CC(C)[C@H]1c2ccc(F)cc2CC[C@@]1(CCN(C)CCCc1nc2ccccc2[nH]1)OC(=O)C1CC1	n	n	x	44.7µM	n	n
CCCCCCNCC1OCc2ccccc2CO1	n	n	n	n	n	n
COc1cc(C(=O)Nc2ccccc2C(=O)NCc2cccnc2)cc(OC)c1OC	n	n	n	n	n	n
CC(Nc1nc(=S)nc(Nc2ccc(F)cc2)[nH]1)c1ccccc1 (configuration not stated)	n	u	n	45µM	n	n
Nc1ccc(C(=O)Nc2cccc3ncccc23)cc1	n	n	n	n	n	n
NCc1ccc2[nH]c(=O)[nH]c2c1	n	u	n	n	n	n
Cc1ccc(S(=O)(=O)N(C)C)cc1NC(=O)COc1ccccc1C(=O)Nc1ccccc1	n	n	n	x	n	n
COc1cc(/C=N/NC(=O)c2cc(O)cc(O)c2)ccc1OC(=O)c1ccccc1	n	n	13µM	n	n	n
COc1ccccc1CNS(=O)(=O)c1c(C(=O)N2CCCC2)c(C)n(C)c1C	n	n	n	n	n	n
O=C(O)Cn1cc(C(=S)N2CCCCC2)c2ccccc21	n	n	n	22µM	n	n
COc1ccc2nc(SCC(=O)Nc3cc(OC)c(OC)cc3C(=O)O)c(C)cc2c1	n	n	n	79.4µM	n	n
S=c1[nH]nc(-c2ccc(Cl)cc2)n1/N=C/c1ccco1	n	n	n	n	n	n
CC(=O)Nc1ccc(S(=O)(=O)NNc2cccc(C)c2)cc1	n	79.4µM	n	n	n	u
CCc1nc(NCCO)c(C#N)c2c1CSC(C)(C)C2	n	n	n	71µM	n	n
O=C(Nc1cccc(O)c1)C1CCCN1C(=O)OCc1ccccc1 (configuration not stated)	n	n	n	n	n	n
CC(=O)c1c(C)[nH]c(C(=O)COC(=O)c2c(C)noc2C)c1C	n	n	n	x	n	n
c1ccc2c(c1)NCCS2	n	n	n	89µM	n	n
SMILES	TrxR1 substrate	VDR inh	GLS inh	Sfp inh	rTrxR1 inhibitor	KAT2A inh
CC(CS(=O)(=O)c1ccc2c(c1)NC(=O)CS2)C(=O)NCc1ccccc1Cl (configuration not stated)	n	n	11µM	n	n	n
COCCN(C(=O)CCl)C(C(=O)NC1CCCCC1)c1ccccc1C (configuration not stated)	n	n	n	n	28.2µM	n
Cc1cccc(NC(=O)NNS(=O)(=O)c2ccc(F)cc2)c1	n	n	n	n	n	n
COc1cccc(NC(=O)Cc2nnc(SCC(=O)NC(C)c3ccccc3)n2C)c1 (configuration not stated)	n	n	n	n	n	u
COc1cc(C(C[N+](=O)[O-])c2c(-c3ccccc3)cc3ccccn23)cc(OC)c1OC (configuration not stated)	n	n	n	56µM	1.8µM	n
CCC1CN(C(=O)Nc2cc(OC)cc(OC)c2)c2ccccc2S1 (configuration not stated)	n	n	n	x	n	n
O=C(COc1ccc(S(=O)(=O)NC2CCCCC2)cc1)NCc1ccccn1	n	n	n	n	n	n
CCOC(=O)c1c(C)nc2c(c1-c1cc(OC)ccc1OC)C(=O)c1ccccc1-2	n	n	x	n	n	n
Cc1cc(O)c(/C=N/Nc2ccccc2)c(=O)o1	n	n	n	18µM	n	n
Cc1ccc(S(=O)(=O)NCC(=O)N(c2ccccc2)C(C(=O)NCc2ccccc2)c2ccco2)cc1 (configuration not stated)	n	n	n	79.4µM	n	n
COc1ccc(C2NC(=O)c3sc(=S)n(-c4ccccc4)c3N2)cc1 (configuration not stated)	n	79µM	n	50µM	n	n
CCOC(=O)c1sc(NC(=O)CSc2nc(C)cc(C)c2C#N)c(C#N)c1C	n	n	n	n	n	n
CCCSC1=N/C(=C\c2ccc([N+](=O)[O-])o2)C(=O)S1	n	79.4µM	n	39.8µM	n	u
CC(CNC(=O)c1cc(COc2c(F)cccc2F)on1)c1ccccc1 (configuration not stated)	n	n	n	n	n	n
Clc1ccc2c(SCC3CO3)c3ccccc3nc2c1 (configuration not stated)	n[11.4 µM]	40µM	n	x	n[11.4 µM]	x
CCOC(=O)N1CCC(NC(=O)CS(=O)(=O)Cc2nc(-c3ccccc3C)oc2C)CC1	n	n	n	n	n	n
Cc1cc(=O)c2c(O)c(O)ccc2o1	n	n	n	79.4µM	n	n
Oc1ccc(-c2nc3ccccc3s2)cc1	n	n	n	n	n	n
NC(=O)CSCc1c(Cl)cccc1Cl	n	n	n	n	n	n
COc1ccc(C=NNC(=O)CCCCC(=O)NN=Cc2ccc(OC)cc2)cc1	n	n	n	x	n	x
CCOC(=O)c1ccc(C(=O)NNC(=O)C2C3C=CC(C3)C2C(=O)O)cc1 (configuration not stated)	n	n	n	50µM	n	n
Cc1cc(NC(=O)c2cccc(F)c2)ncc1NC(=O)c1ccco1	n	n	n	n	n	n

Assay outcomes from PubChem.
